PfHsp90 yeast 2: inhibits growth of yeast expressing Plasmodium falciparum Hsp90; S. cerevisiae expressing PfHsp90, BacTiter-Glo ATP, 48 h; yeast lacking PDR1 and PDR3 efflux regulators; inhibition, % at 9.4 µM; 310,000 compounds, 0.32% hits; AID 504621;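 active = every replicate shows inhibition above about 80%, whatever the replicate mean, limit read from the data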;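 note: 0% = DMSO neutral controls and 100% = 20 µM radicicol positive controls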
tim10-1 inh: inhibits growth of tim10-1 mutant yeast | inhibition, % at 20 µM | 330,000 compounds, 2.2% hits | S. cerevisiae tim10-1 ts strain growth, BacTiter-Glo, 24 h;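 active = inhibition of at least 40%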;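 note: mutant grown at 25 °C; 0% = DMSO wells with yeast and 100% = wells holding no yeast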
V-ATPase pHluor: regulators of yeast V-ATPase proton transport; 350,000 compounds, 0.37% hits; AID 504577; S. cerevisiae, pHLuorin cytosolic pH fluorescence; response, % at 10 µM; in the data active = response mostly above about 7.3%, no sharp cut-off; inactive = mostly below about 5.4%; note: actives read high
TIM10 inh: TIM10 yeast growth inhibition; S. cerevisiae TIM10 strain growth, BacTiter-Glo luminescence, 24 h; inhibition, % at 10 µM; 330,000 compounds, 1.4% hits;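 active = inhibition of 40% or more at the single tested concentration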;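 note: wild-type TIM10 isogenic control strain grown at permissive 25 °C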
tim23-1 inh: growth inhibitors of tim23-1 mutant yeast | S. cerevisiae tim23-1 growth, BacTiter-Glo luminescence, 24 h | inhibition, % at 20 µM | 330,000 compounds, 1.3% hits;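 active = growth inhibition of the mutant yeast at or above 50%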;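 note: temperature-sensitive mutant grown at 25 °C; plate controls were DMSO-treated mutant yeast for no effect and medium wells lacking yeast for full effect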
tim10-1 conf: tim10-1 yeast growth inhibition, confirmed; shares compounds with tim10-1 inh; AID 463213; 7,400 compounds, 56% hits; S. cerevisiae tim10-1 ts strain growth, BacTiter-Glo, 24 h; inhibition, % at 20 µM;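 active = inhibition of yeast growth at or above a set limit in either of two repeat tests at 20 µM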;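 note: tim10-1 mutant grown at permissive 25 °C to find synthetic lethal compounds; 0% = DMSO yeast wells and 100% = medium wells without yeast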
* marks the source's active call; other numbers are inactive results; / = no result shown. Rows were chosen to be rich in hits. Some 3.7% of all compounds tested hit in one or more screens of this group.

SMILES	PfHsp90 yeast 2	tim10-1 inh	V-ATPase pHluor	TIM10 inh	tim23-1 inh	tim10-1 conf
C[C@@H]1CN([C@H](C)CO)C(=O)c2c(c3ccccc3n2C)-c2ccccc2CO[C@H]1CN(C)Cc1ccc(Oc2ccccc2)cc1	/	/	-1.9	/	/	/
Cc1ccc(S(=O)(=O)N2CCCCC2)cc1C(=O)OC1CCCCC1=O (stereo unspecified)	/	40.6*	-2.0	13.8	28.0	27.9
COC(C/C=C/[C@H](O)[C@H](C)OCc1ccccc1)OC	4.1	15.9	1.6	16.9	18.6	/
Cc1ccc(-c2csc3nc[nH]c(=O)c23)cc1	3.9	30.0	0.6	15.4	5.0	/
CC1NC(=O)c2cccnc2-n2c1nc1cc(F)c(F)cc1c2=O (stereo unspecified)	/	/	0.1	/	/	/
N#Cc1nc(-c2ccccc2F)oc1NCc1cccc2c1OCO2	-61.1	51.8*	-2.1	25.2	46.8	-3.2
Cc1ccc(NC(=O)c2cc(N3C(=O)C=CC3=O)ccc2Cl)cc1C	110.4*	21.3	-0.9	-0.9	13.6	/
CC(C)=CCc1c(O)ccc(C2COc3c(CC=C(C)C)c(O)cc(O)c3C2=O)c1O (stereo unspecified)	105.7*	17.6	-1.4	6.4	34.7	/
N#C/C(=C\c1ccc(Sc2ccc(Cl)cc2)o1)c1nc2ccccc2[nH]1	15.7	/	-6.1	/	/	/
CC(=O)N1CCc2cc(Br)cc(S(=O)(=O)N3CCC(C(=O)O)CC3)c21	4.1	-4.9	-1.3	11.2	3.8	/
CCc1ccc(S(=O)(=O)N/N=C\c2cn(CC(N)=O)c3ccccc23)cc1	-15.4	0.3	4.5	12.6	7.5	/
CC1=C(C(=O)Nc2cccc(C(=O)NC3CCCC(C)C3C)c2)SCCO1 (stereo unspecified)	-9.9	49.3*	-1.0	5.1	40.1	9.6
CCOC(=O)Nc1ccc2c(CNC(C)c3ccccc3OC)cc(=O)oc2c1 (stereo unspecified)	-8.4	46.6*	-0.1	15.0	32.1	22.3
COc1ccc(N(CC(=O)N/N=C/c2cccnc2)S(=O)(=O)c2ccc(C)cc2)cc1OC	-3.6	-8.5	3.8	2.8	3.7	/
CC(C)(C)C(=O)Nc1nnc(SCc2ccc(F)cc2)s1	/	49.9*	-3.7	22.3	35.6	44.3*
COc1cc(CN2CCCC(N3CCN(c4ccc(F)cc4)CC3)C2)ccc1F (stereo unspecified)	32.4	1.6	0.5	3.9	-10.2	/
Cc1cccc(N2CCN(CC(=O)Nc3ccc(S(=O)(=O)N4CCOCC4)cc3)CC2)c1C	-14.4	41.3*	7.0	21.8	23.3	19.1
CN(C(=S)Oc1ccc(C(=O)Nc2ccccc2)cc1)c1ccccc1	-5.5	51.4*	-1.6	39.3	38.5	30.1
O=C(NC(=S)NNC(=O)c1ccco1)c1ccc(Br)cc1	2.7	41.2*	-2.4	9.3	7.2	29.1
COc1ccc(C(=O)NC(=S)NC(C)c2ccccc2)cc1 (stereo unspecified)	-13.7	37.0	0.7	36.1	31.1	/
CSc1cccc(NC(=O)C2CCCN(c3ncnc4c3nc3n4CCCCC3)C2)c1 (stereo unspecified)	3.3	48.2*	-0.3	8.9	37.9	4.2
COc1cccc(C(=O)NC23CC4CC(CC(C4)C2)C3)c1	23.8	17.7	-0.1	8.3	43.1	/
CCOc1ccccc1NC(=O)c1cccc(NC(=O)C2CCCC2)c1	4.2	38.1	-2.2	14.4	49.1	/
COC(=O)c1c(NC(=O)c2nn(C)cc2Cl)sc2c1CCCC2	/	49.9*	-3.8	32.3	44.0	13.9
CC(C)c1nnc(NC(=O)c2nc(S(=O)(=O)Cc3ccccc3)ncc2Cl)s1	-8.0	-5.3	0.4	3.9	9.4	/
SMILES	PfHsp90 yeast 2	tim10-1 inh	V-ATPase pHluor	TIM10 inh	tim23-1 inh	tim10-1 conf
COc1ccc(NC(=O)CN(C)C(=O)C(Sc2ccccc2)c2ccccc2)cc1 (stereo unspecified)	-12.3	9.6	-2.7	4.4	26.6	/
O=C1c2ccccc2C(=O)N1CC1c2ccccc2CCN1C(=O)C1CCCCC1 (stereo unspecified)	15.6	22.4	-0.2	6.0	37.6	/
Cc1cc(OCC(=O)Nc2cnn(CCCC(=O)O)c2)ccc1Cl	-13.7	-8.7	3.2	-10.9	-3.4	/
CSc1ccc(/C=C(\C(=O)O)c2ccc(S(=O)(=O)N3CCCC3)s2)cc1	18.3	13.8	-1.3	2.4	5.9	/
CC1CC(C)(C)CC2(C1)NC(=O)N(CC(=O)Nc1ccc(N3CCCCC3)cc1)C2=O (stereo unspecified)	-30.4	2.7	-1.0	-0.1	6.9	/
CCN(C(=O)COC(=O)c1ccc(O)cc1O)c1c(N)n(Cc2ccccc2)c(=O)[nH]c1=O	12.0	1.6	-4.0	6.0	8.6	/
COC(=O)CN1C(=O)S/C(=C/c2ccc(N3CCCCC3)o2)C1=O	-13.8	54.1*	-3.7	24.7	33.1	50.7*
CCOC(=O)c1oc2nc(C(C)C)c3c(c2c1N)CCC3	12.2	43.1*	-0.1	20.8	37.2	29.4
COc1cccc(-c2nc3ccccc3c(=O)o2)c1	-2.2	48.4*	-3.2	29.1	35.7	42.0*
CCOc1ccc(/C=C2\CCc3ccccc3C2=O)cc1	11.6	24.4	-3.8	19.6	17.5	/
COC(=O)c1sc(NC(=O)c2ccc3c(c2)OCO3)c(C#N)c1C	12.6	/	-1.0	/	/	/
CCN(CC)CCN(C(=O)c1ccc2c(c1)OCCO2)c1nc2ccc(C)cc2s1	7.5	44.0*	-5.6	19.7	15.5	27.4
CC(C)OP(=O)(OC(C)C)C(O)c1ccc(N(C)C)cc1 (stereo unspecified)	-9.3	-7.4	0.4	5.6	-2.1	/
CCn1c2c(c(=N)c3c1CCC3)CCCC2	/	-13.2	-3.5	1.7	-7.9	/
CC(NC(=O)CCc1ccccc1)c1ccc2c(c1)OCO2 (stereo unspecified)	13.1	-3.3	-2.8	-0.3	-2.8	/
CC(=O)CCn1cc([N+](=O)[O-])nc1C	-7.1	-16.1	-4.6	4.7	2.8	/
COc1ccc(NC(=O)C2CCN(c3cc(C)nc(-c4ccccc4)n3)CC2)cc1	14.3	43.3*	-0.8	22.4	38.2	29.6
COc1ccc(OC)c(C(C)NC(=S)NC2CCCCC2)c1 (stereo unspecified)	-32.2	42.4*	2.9	30.6	27.3	11.1
COc1ccc(OCC(=O)Nc2ccc(S(=O)(=O)N3CCCCC3)cc2)cc1	6.9	44.9*	5.0	28.0	43.3	51.8*
N#C/C(=C/c1ccc(O)c([N+](=O)[O-])c1)C(=O)Nc1ccccc1	-15.4	40.4*	4.9	24.2	25.2	22.8
COc1ccc(S(=O)(=O)NN(C)c2ncc(C(F)(F)F)cc2Cl)cc1	5.2	40.3*	4.3	7.3	15.1	14.9
CCOC(=O)c1cc(-c2cccs2)nc2c1c(C)nn2-c1ccccn1	-8.4	51.9*	0.4	32.1	40.6	39.7*

Bioassay records from PubChem.
